Calls of active or inactive are those of the source. How the source made its calls: active means hit-call score of the fitted dose curve at least 0.9, where 1 is the maximum; inactive means score below 0.9.
experiment: ATG_ERE_CIS: Attagene CIS-FACTORIAL HepG2 Assay for Estrogen Response Element (ERE) (AID 2282940); conditions: HepG2 ERE cis-reporter, Attagene RNA transcript; actives raise or lower the signal
Experimental: ATG_CIS is a cell-based, multiplexed-readout assay that uses HepG2, a human liver cell line, with measurements taken at 24 hours after chemical dosing in a 24-well plate.ATG_ERE_CIS is one of 52 assay component(s) measured or calculated from the ATG_CIS assay. It is designed to make measurements of mRNA induction, a form of inducible reporter, as detected with fluorescence intensity signals by Reverse transcription polymerase chain reaction (RT-PCR) and Capillary electrophoresis technology.Data from the assay component ATG_ERE_CIS was analyzed into 1 assay endpoint. This assay endpoint, ATG_ERE_CIS, was analyzed with bidirectional fitting relative to DMSO as the negative control and baseline of activity. Using a type of inducible reporter, measures of mRNA for gain or loss-of-signal activity can be used to understand the reporter gene at the transcription factor-level as they relate to the gene ESR1. Furthermore, this assay endpoint can be referred to as a primary readout, because this assay has produced multiple assay endpoints where this one serves a reporter gene function. To generalize the intended target to other relatable targets, this assay endpoint is annotated to the nuclear receptor intended target family, where the subfamily is steroidal.
Human liver HepG2 cells are transiently transfected with multiple reporter transcription units (MRTUs) in 6-well plates using FuGene 6 reagent (Roche; 3 ml FuGene/1 mg DNA). The MRTU constructs are regulated by a cis-regulating element (promoter). […] A major difference between the CIS and TRANS system is that in CIS activities of endogenous TFs are measured, whereas the TRANS assay evaluates changes in activities of exogenous, chimeric NR-Gal4 proteins. […] At the end of 24 hour incubation, total RNA was isolated using TriZol reagent (Invitrogen). The isolated RNA is then reverse-transcribed using oligo(dT) primer and Mo-MLV reverse transcriptase (Invitrogen) with DNAse I (Ambion) treatment for 30 min. The one-tenth of the produced cDNA was amplified by PCR using Taq DNA polymerase (Invitrogen) and two reporter sequence-specific primers. The PCR products were fluorescently labeled by primer extension with 6-arboxyfluorescein (6-FAM) 5'-labeled reporter sequence-specific primer (2 min at 95 C, 20 s at 68 C and 10 min at 72 C) and these products were digested with 5U of HpaI (New England Biolabs) for 2h at 37 C. The fragments were purified using Qiaquick PCR columns (Qiagen), analyzed on an ABI 3130xL genetic analyzer (Applied Biosystems) with peak positions identified by using a set of X-rhodamine (ROX)-labeled MapMarker1000 molecular weight standards (BioVentures). The raw capillary electrophoresis data was processed using Attagraph software (Attagene).

For `CC1(C)CC(=O)CC(C)(C)N1`, which outcome is on record?
The outcome was “inactive”.

For `COc1ccccc1O`, which outcome is on record?
Its outcome is “inactive”.

Which AC50 does the source give for `CCCCCCCCCOS(=O)(=O)O` here?
Its AC50 is 5.14 µM (active).

For `C=CCOCC(O)CO` (stereo not given), which outcome is on record?
Its outcome is “inactive”.

With `CC(C)(C)c1cccc(O)c1` as the compound, how does the outcome read?
The outcome was “inactive”.

With `CCCc1ccc(N)cc1` as the compound, how does the outcome read?
The outcome was “inactive”.

Which outcome does the source give for `CCCCCCCCCCCCOC(C)=O` here?
The outcome was “inactive”.

For `CCOC(=O)C(=O)OCC`, which outcome is on record?
The outcome was “inactive”.

For `CC(C)(CO)CO`, which outcome is on record?
Its outcome is “inactive”.

With `CC(C)OB(OC(C)C)OC(C)C` as the compound, how does the outcome read?
Its outcome is “inactive”.

For `CCCCCCCCCO`, which outcome is on record?
Its outcome is “inactive”.

With `CCO[Si](CC)(OCC)OCC` as the compound, how does the outcome read?
Its outcome is “inactive”.

For `CN1CCc2cccc3c2[C@H]1Cc1ccc(O)c(O)c1-3`, which AC50 is on record?
Its AC50 is 0.386 µM (active).

Which outcome does the source give for `CCCCCCCCCCCCS` here?
The outcome was “inactive”.

Which outcome does the source give for `CCCCC/C=C\C=C\C(=O)OCC` here?
Its outcome is “inactive”.

For `CCNC(=S)NCC`, which outcome is on record?
The outcome was “inactive”.

For `CC/C=C\C#N`, which outcome is on record?
Its outcome is “inactive”.

With `c1ccc(Cc2ccccc2)cc1` as the compound, how does the AC50 read?
Its AC50 is 100 µM (active).

For `Cc1ccncc1`, which outcome is on record?
The outcome was “inactive”.

For `Cc1ccc(C(C)(C)O)cc1`, which outcome is on record?
The outcome was “inactive”.

Which outcome does the source give for `CCCCOCCOC(=O)c1ccccc1C(=O)OCCOCCCC` here?
Its outcome is “inactive”.

Which AC50 does the source give for `O=C(OCc1ccccc1)c1ccccc1O` here?
The AC50 was 76.3 µM (active).

Which outcome does the source give for `CC12CCC(C1)C(C)(C)C2O` (stereo not given) here?
Its outcome is “inactive”.

Which outcome does the source give for `C=COCC1CCC(COC=C)CC1` (stereo not given) here?
The outcome was “inactive”.

With `CC(CCO)CC(C)(C)C` (stereo not given) as the compound, how does the outcome read?
Its outcome is “inactive”.

Which outcome does the source give for `CCCOC(=O)CC` here?
The outcome was “inactive”.

With `Cc1cc(O)c(C)c(C)c1O` as the compound, how does the outcome read?
Its outcome is “inactive”.

Which outcome does the source give for `FC(F)(F)c1ccc(Cl)c(Cl)c1` here?
Its outcome is “inactive”.

For `O=C(O)c1cc2ccccc2cc1O`, which outcome is on record?
The outcome was “inactive”.

With `CC(C)(O)C(=O)c1ccc(OCCO)cc1` as the compound, how does the outcome read?
The outcome was “inactive”.

For `CC(C)CCOC(=O)CC(C)C`, which outcome is on record?
Its outcome is “inactive”.

With `C=C(C)C(=O)OCCOCCOC(=O)C(=C)C` as the compound, how does the outcome read?
The outcome was “inactive”.

Which outcome does the source give for `CC1(C)[C@H](C=C(Cl)Cl)[C@H]1C(=O)OCc1cccc(Oc2ccccc2)c1` here?
The outcome was “inactive”.

Which AC50 does the source give for `CC(=O)c1ccc(O)cc1` here?
The AC50 was 26.5 µM (active).

With `CCCCCCCCOC(C)=O` as the compound, how does the outcome read?
The outcome was “inactive”.

Which outcome does the source give for `c1ccc2scnc2c1` here?
Its outcome is “inactive”.

With `CC(=O)C1=C(C)[C@@H]2C[C@@]3(C1)[C@H](C)CC[C@H]3C2(C)C` as the compound, how does the AC50 read?
The AC50 was 68.1 µM (active).

For `CN(C)c1ccc(C=O)cc1`, which outcome is on record?
The outcome was “inactive”.

With `CC1=CC[C@@H]2C[C@H]1C2(C)C` as the compound, how does the outcome read?
Its outcome is “inactive”.

With `CCOc1ccc(NC(C)=O)cc1` as the compound, how does the outcome read?
Its outcome is “inactive”.
